Sampled rows, rich in hits. Any-hit rate of the full collection: about 7.5%.
Vaccinia mCherry: qHTS for Stage-Specific Inhibitors of Vaccinia Orthopoxvirus: mCherry Reporter Primary qHTS | 0.63% of 310,000 active | Vaccinia virus mCherry reporter infection, fluorescence | Potency, µM (doses to about 36.5 µM), actives largely listed as inhibitors; calls by dose curve; tested in A549 cells; also: nearly all actives have a fitted effect of over 35% in size
FMDV antiviral: High Throughput Screening for Foot and Mouth Disease Virus Antivirals; FMDV antiviral cell-based qHTS; Potency, µM (doses to about 57.9 µM), hits mostly inhibitors; 1.2% of 410,000 active; calls by dose curve; tested in HEK293T cells; also: read-out not given here; nearly all actives have a fitted effect of over 45% in size
FBPA Giardia inh: qHTS Assay for Inhibitors of Fructose-1,6-bisphosphate Aldolase from Giardia Lamblia | A8B2U2 | 0.71% of 290,000 active | purified Giardia FBPA | Potency, µM (series often up to 59.6 µM), actives largely listed as inhibitors; also: nearly all actives have a fitted effect of over 55% in size
Target sequence (A8B2U2 whole entry, looked up): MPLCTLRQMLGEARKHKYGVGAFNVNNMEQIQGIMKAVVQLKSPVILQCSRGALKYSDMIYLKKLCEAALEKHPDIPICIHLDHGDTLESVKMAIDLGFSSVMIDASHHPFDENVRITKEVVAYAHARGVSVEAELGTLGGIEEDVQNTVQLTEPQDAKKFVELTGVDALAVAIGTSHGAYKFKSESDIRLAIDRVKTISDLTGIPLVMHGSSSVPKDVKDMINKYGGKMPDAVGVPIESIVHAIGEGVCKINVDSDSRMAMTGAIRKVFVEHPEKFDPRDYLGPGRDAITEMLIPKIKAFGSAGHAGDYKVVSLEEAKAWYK
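40 nM FBPA preincubated 10 min at RT with compound (up to 57.5 uM final), then substrate plus GAPDH/TPI/NAD/arsenate coupling and diaphorase/resazurin added. Fluorescence read after 20 min at RT, 525/598 nm.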
HCV inh: qHTS Assay for Inhibitors of Hepatitis C Virus (HCV) | Huh7.5.1 HCVcc-Cre infection, luciferase reporter, 44 h | Potency, µM (series often up to 41.8 µM), usual class: inhibitors | 3.4% of 340,000 active
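After 44 h co-culture of compound, cells and HCVcc-Cre (~0.5 moi), substrate is added for 15 min at room temperature and luciferase measured over 15 sec. Cells were seeded at 1,000/well and pre-cultured 4 h.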
Vaccinia Venus: qHTS for Stage-Specific Inhibitors of Vaccinia Orthopoxvirus: Venus Reporter Primary qHTS. Vaccinia virus Venus reporter expression, fluorescence. Potency, µM (series often up to 36.5 µM), hits mostly inhibitors. 0.46% of 330,000 active; calls by dose curve; tested in A549 cells; also: nearly all actives have a fitted effect of over 30% in size
HCMV antiviral: qHTS Assay for inhibitors of the human cytomegalovirus (HCMV) | HFF cells, HCMV-luciferase reporter, 72 h; hits give low values | 4.5% of 410,000 active | activity change, negative = inhibition, % at 57.5 µM; in the data active = activity change below about -60%; inconclusive = no clear call, values can overlap the other calls; inactive = above about -39%
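Screen run at 2 compound doses on HFFs infected with reporter HCMV, MOI 1 PFU/cell. Luciferase activity from cell lysates at 72 h post infection gave inhibition relative to buffer-only and Salinomycin wells.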
Numbers stand for hits; i = inactive; ? = inconclusive; nt = not tested or not shown; [ ] = remark or other dose. Unless noted, calls follow the shape of the dose curve; as a rule, active = well fitted curve in the direction sought with a large enough effect; inconclusive = small, poorly fitted or top-dose-only effect, or another doubt; inactive = no such curve, though single readings can be large; an effect the other way counts as inactive or inconclusive.

SMILES	Vaccinia mCherry	FMDV antiviral	FBPA Giardia inh	HCV inh	Vaccinia Venus	HCMV antiviral
O=C(Nc1ccc[n+](CC(=O)c2cccc3ccccc23)c1)c1ccccc1	15.8µM	?	i	?	?	?
COc1cccc(C2CNC3(CCCC(C)C3)c3[nH]c4ccccc4c32)c1OC (stereo not given)	nt	i	i	i	nt	-65
O=C1c2cccc3c(N4CCCCC4)ccc(c23)C(=O)N1c1ccccc1O	nt	i	i	?	nt	-96
NS(=O)(=O)c1ccc(CCNCC(=O)N2CCC(Cc3ccccc3)CC2)cc1	i	i	?	11µM	i	-61
CC(C)[C@H](N[C@@H](C)c1ccccc1)c1c(O)ccc2ccccc12	nt	i	i	i	nt	i
COc1ccc(-n2cnnc2SCC(=O)Nc2cc(C(C)(C)C)nn2-c2ccccc2)cc1	nt	i	i	i	i	-96.5
Cc1ccc(O)c(/C=N/NC(=O)Cc2ccc(Cl)cc2)c1	nt	i	i	?	nt	-99.4
CCc1nc(Nc2ccc(OC)cc2OC)c2oc3ccccc3c2n1	i	?	i	?	?	i
O=S(=O)(c1ccc2c(c1)CCC2)N1CCNCC1	i	i	nt	i	i	i
OCC(O)C1OC(Nc2ccc(Cl)cc2)C(O)C1O (stereo not given)	nt	i	i	i	nt	i
CCOC(=O)C(Cc1ccc(OC)c([N+](=O)[O-])c1)NC(=O)CCC(=O)Nc1ccc(OC)cc1 (stereo not given)	i	i	i	i	i	-104.7
Cc1noc(C)c1C(c1ccccc1)S(=O)(=O)c1ccccc1 (stereo not given)	i	i	i	i	i	i
O=c1c(Cl)c(N2CCCCC2)cnn1-c1nc2ccccc2[nH]1	nt	?	i	i	nt	-61
Clc1cc2cccnc2c2ncccc12	nt	i	nt	2.8µM	nt	-96
Cc1ccc(C2=NN(C(=O)CSc3nnnn3C)C(c3ccco3)C2)cc1 (stereo not given)	nt	i	nt	i	nt	?
CCCCCCCN1C2=NCCCN2c2ccccc21	i	?	i	10µM	i	?
CCc1noc(C)c1C(=O)OCC(=O)Nc1nc(-c2ccc(F)c(F)c2)cs1	i	14µM	nt	?	i	i
COc1cc([C@H]2NC(=O)C[C@@H]2C(=O)O)ccc1OC(C)C	nt	nt	nt	nt	nt	i
CC[n+]1c(/C=C/C=C/c2ccc(N(C)C)cc2)sc2ccccc21	?	?	i	2.82µM	?	-110.4
COC(=O)c1c(-c2ccc(C)cc2)csc1NC(=O)Cc1ccc(OC)c(OC)c1	i	?	i	?	i	-65
CC1=CC(=Nc2c(C)n(C)n(-c3ccccc3)c2=O)C=C(C)C1=O	i	?	?	i	i	-75
CN(C)S(=O)(=O)N1CCN(C(=O)N2CCCCC2)CC1	i	nt	i	i	i	i
CN1CCN(C(=O)CCN2C(=O)/C(=C\c3ccc(F)cc3)SC2=S)CC1	i	?	nt	?	i	i
CN1CCN(c2nc(-c3ccccn3)nc3ccccc23)CC1	nt	i	i	i	nt	i
CCCc1c(C(=O)N/N=C(\C)c2ccccc2O)nnn1-c1nonc1N	?	i	nt	nt	i	i
SMILES	Vaccinia mCherry	FMDV antiviral	FBPA Giardia inh	HCV inh	Vaccinia Venus	HCMV antiviral
CCN(C(=O)C(=O)c1c(C)[nH]c2ccccc12)c1ccccc1	i	nt	nt	nt	i	nt
Cc1ccc2cc(NC(=O)Cc3ccccc3)ccc2n1	nt	i	i	i	nt	i
CSc1nc2nc(C(F)(F)F)cc(-c3ccccc3)n2n1	i	?	i	i	i	i
CC(N)=NCCCC[C@@H](N)C(=O)O	nt	nt	i	nt	nt	nt
Cc1ccc(NS(=O)(=O)c2ccc(N3C(=O)CCC3=O)cc2)cc1	nt	i	i	i	nt	-84
COc1ccc(S(=O)(=O)NNC(=O)Nc2ccc(F)cc2F)c(OC)c1	i	i	i	i	i	i
CN(C)C(=O)c1ccc(Nc2nc(-c3cccs3)nc3ccccc23)cc1	?	i	i	2.8µM	i	?
COc1ccc(C(=O)CC(Nc2ccc([N+](=O)[O-])cc2)c2ccc(OC)cc2)cc1 (stereo not given)	nt	i	i	?	nt	i
Cc1ccc(NC(=O)c2cc(-n3cnnc3)ccc2Cl)cc1	nt	i	i	?	nt	i
CC(C)N(Cc1nccn1C)C(=O)c1cc(COc2ccc(F)cc2Cl)on1	i	i	i	i	i	-97.3
CCOC(=O)c1sc2ncnc(N3CCN(C(=O)OCC)CC3)c2c1C	nt	16µM	i	i	i	?
Cc1cccc2c1nc(-c1ccccc1)n1nnnc21	nt	i	i	i	nt	-60.2
OCCNCCCCSc1ccc(Cl)cc1	i	i	?	10µM	i	i
COc1ccc(CNC(=O)c2[nH]c(C(F)(F)F)nc2-c2ccccc2)cc1OC	i	i	nt	nt	i	i
Cc1oc(-c2ccccc2F)nc1CS(=O)(=O)CC(=O)NCCc1ccc(Cl)cc1	i	i	nt	nt	i	i
Nc1cc(S(=O)(=O)c2ccc(N3CCCCC3)c(N)c2)ccc1N1CCCCC1	i	i	nt	nt	?	?
O=C(O)c1ccc2nc(-c3ccccc3)sc2c1	i	2.5µM	i	i	i	?
Cc1ccc(C2(c3ccccc3)NC(=O)N(CC(=O)NC3(C#N)CCCC3)C2=O)cc1C (stereo not given)	nt	i	nt	i	nt	-91.5
NCCNCCN	nt	nt	18µM	nt	nt	nt
O=C(CCNS(=O)(=O)c1ccc2c(c1)CCN2C(=O)C1CC1)N1CCN(c2cccc(C(F)(F)F)c2)CC1	i	?	nt	nt	i	-60
Cc1ccc(/C=N/NC(=O)c2c(C)nc3ccc(Cl)cn23)cc1	nt	nt	nt	nt	nt	i
COc1ccc(CN2C(=O)C(n3ccc4ccccc43)c3cc(Cl)ccc32)cc1 (stereo not given)	nt	nt	nt	nt	nt	-84
O=C(c1ccc(Br)cc1)N(C1=NCCCCS1)c1ccccc1	nt	?	i	i	i	-63
C[C@@H](NC(=O)CN(c1ccccc1)S(=O)(=O)N(C)C)c1ccccc1	i	i	nt	nt	i	-105.2
CCN(CC)CCCC(C)n1c(-c2ccccc2)nc2c(N(CCOC)CCOC)nc(C)nc21 (stereo not given)	nt	nt	i	nt	nt	nt
CCOC(=O)c1nn(-c2cccc(OC)c2)c2nc(Nc3ccccc3)cc(=O)n12	i	i	i	11µM	i	i
